We go through 45 molecules from PubChem BioAssay AID1851 (National Center for Advancing Translational Sciences (NCATS), 2009).

Out of some 16,000 compounds screened, about 5,800 (36%) were called active. Inconclusive results (about 23%) are left out. The list shows a part of the results. A number with no mark means an inactive call. Calls follow the shape of the dose curve; as a rule, active = well fitted curve in the direction sought with a large enough effect; inconclusive = small, poorly fitted or top-dose-only effect, or effect the other way; inactive = no such curve, though single readings can be large or run the other way.
% is scaled to controls: 0 for no effect and ±100 for the full control effect.

Chain of Cytochrome P450 2C19 (Homo sapiens) (P33261 whole entry, looked up): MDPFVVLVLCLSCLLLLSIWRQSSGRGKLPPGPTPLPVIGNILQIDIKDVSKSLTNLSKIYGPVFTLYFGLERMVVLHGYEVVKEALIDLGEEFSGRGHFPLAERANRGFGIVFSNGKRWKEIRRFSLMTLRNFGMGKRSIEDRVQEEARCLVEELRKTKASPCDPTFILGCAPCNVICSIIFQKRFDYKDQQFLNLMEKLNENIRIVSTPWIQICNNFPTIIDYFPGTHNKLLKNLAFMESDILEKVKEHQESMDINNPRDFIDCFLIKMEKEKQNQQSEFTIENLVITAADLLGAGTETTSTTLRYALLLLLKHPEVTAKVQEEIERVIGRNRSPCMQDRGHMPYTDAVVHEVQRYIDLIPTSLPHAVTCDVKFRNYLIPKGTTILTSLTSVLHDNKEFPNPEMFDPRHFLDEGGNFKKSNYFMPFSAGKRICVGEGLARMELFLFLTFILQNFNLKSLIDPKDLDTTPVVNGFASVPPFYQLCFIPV

The test concerns the target Cytochrome P450 2C19 (Homo sapiens) (UniProt P33261). Description: Cytochrome panel assay with activity outcomes. The following applies: recombinant CYP, pro-luciferin dealkylation, luminescence, p450-cyp2c19; series mostly up to 57.1 µM; activity, negative = inhibition: at the top concentration.
As for `O=S(=O)(Nc1ccc2c(c1)OCCO2)c1cccc2cccnc12`, the AC50 was 3.55 µM (active).
On the same count and under the same terms, for `CCCC[C@@H]1C[C@H]1C(NC(=O)c1ccco1)c1ccccc1` (stereo not given in full) the value was 1.26 µM (active); for `CC1CC(C)CN(C(=O)CSc2nnc(CSc3ncccn3)n2C)C1` (stereo not given), 14.1 µM (active).
With `C[C@@H](C(=O)Nc1ccc2ccccc2c1)[C@@H]1C[C@@]1(C)[C@@H](NC(=O)Oc1ccc(F)cc1)c1ccccc1`, the “activity, negative = inhibition” value was -43.6%.
`CCCC[C@@H]1C[C@H]1C(NC(=O)c1cccs1)c1ccccc1C(F)(F)F` (stereo not given in full): the AC50 was 0.631 µM (active).
As to `N#Cc1c2c(c(-n3cnc4ccccc43)n3c1nc1ccccc13)CCC2`, the “activity, negative = inhibition” value was -23.5%.
With `CS(=O)(=O)Nc1cccc(-c2ccc3ncnc(NCCN4CCOCC4)c3c2)c1`, the “activity, negative = inhibition” value is -39.7%.
Regarding `Cc1ccc(CNC(=O)Cn2cncn2)cc1`, the AC50 is 7.94 µM (active).
On to `Cc1ccc2c(c1)C1(SCCS1)C(=O)N2`, for which the AC50 is 25.1 µM (active).
Turning to `CN(C)Cc1ccccc1-c1nccc(N(C)Cc2ccco2)n1`, the “activity, negative = inhibition” value is -17.9%.
Turning to `Cn1nccc1C(=O)Nc1ccc(Cl)cc1`, the AC50 was 31.6 µM (active).
In the case of `CO[C@H]1COC(=O)[C@H]2CCCN2C(=O)[C@@H](C)COC(=O)C/C=C\[C@@H]1C`, the “activity, negative = inhibition” value was 43.2% [at 11.4 µM].
On to `CC(C)(C)c1cc(Br)c(O)c(CN(Cc2cc(C(C)(C)C)cc(Br)c2O)C2CCCCC2)c1`, for which the AC50 is 0.631 µM (active).
Same read-out and setting: in the case of `CCOc1[nH]n(-c2ccccc2)c(=O)c1C=Nc1ccc(Cl)cc1` it was 8.91 µM (active).
Still for that read-out and setting: in the case of `O=c1cc(N2CCN(c3cccc(Cl)c3)CC2)[nH]c(=O)n1C1CCCCC1` it was 2.51 µM (active).
Consider `CN(C(=S)NC(=O)c1ccccc1Br)C1CCCCC1`, for which the AC50 is 7.94 µM (active).
Consider `CCOC(=O)CCN1C(=O)[C@H]2[C@H]3[C@H](O)[C@H](O)C/C(=N/OC[C@@H](O)COCc4ccco4)[C@H]3CC[C@@H]2C1=O`, for which the activity, negative = inhibition was 34% [at 11.4 µM].
As to `O=C1C2C3C=CC(C3)C2C(=O)N1c1ncn[nH]1` (stereo not given), the “activity, negative = inhibition” value is -7.13%.
The same measure, in the same setting: for `O=[N+]([O-])c1cccnc1N1CCOCC1` the value was -23.4%.
For the molecule `CC1CCN(CC[C@H]2CCCN2S(=O)(=O)c2cccc(O)c2)CC1`, the “activity, negative = inhibition” value was -20.6%.
The same measure, in the same setting: in the case of `N#CCCn1c(=O)c(CCc2ccccc2)nc2cnc(Nc3ccccc3)nc21` it was 2.05%; in that of `Cc1cnc(CNc2cc(-c3ccoc3)ncn2)cn1`, -24.6%; in that of `CCSc1nc2nc(C)cc(C)n2n1`, -1.22%.
As for `COCCCNC(=O)C1C2C=CC3(CN(Cc4ccc(C)cc4)C(=O)C13)O2` (stereo not given), the “activity, negative = inhibition” value is 13.4%.
Regarding `Cc1sc2ccccc2[n+]1CCC(=O)O`, the activity, negative = inhibition is 13.1% [at 11.4 µM].
On the same count and under the same terms, for `CN1CCCN(C2C3CC4CC(C3)CC2C4)CC1` (stereo not given) the value was -11.6%.
For the molecule `CO/N=C(\C(=O)N[C@@H]1C(=O)N2C(C(=O)O)=C(COC(N)=O)CS[C@@H]12)c1ccco1`, the AC50 result was “inactive”.
On to `Cn1cc(C(=O)c2ccc(Cl)cc2Cl)cc1C(=O)O`, for which the “activity, negative = inhibition” value is -2.68%.
For the molecule `O=C(O)CC(O)C(=O)O` (stereo not given), the “activity, negative = inhibition” value is 16.8%.
As for `CCNc1ncc2nc(-c3ccc(OC)cc3)c(=O)n(Cc3cccc(OC)c3)c2n1`, the “activity, negative = inhibition” value is -18.3%.
`CC(C)C(=O)Nc1cc2c(cc1C(=O)c1ccccc1)OCCO2`: the “activity, negative = inhibition” value was -89.4%.
The same measure, in the same setting: in the case of `CN(C(=O)Cn1nnc(-c2cccc(C(F)(F)F)c2)n1)C1CCCCC1` it was 7.73%.
Regarding `O=C(Cc1ccccc1)NC(=S)Nc1cc(C(F)(F)F)ccc1Cl`, the AC50 was 0.708 µM (active).
`CC(C)c1cc(C(F)(F)F)nc(NNc2nc(C(C)C)cc(C(F)(F)F)n2)n1`: the half-maximal activity concentration (AC50) was 2.51 µM (active).
On the same count and under the same terms, for `CCC/C=C(\CCC)C(NC(=O)c1cccs1)c1ccc(C(F)(F)F)cc1` (stereo not given) the value was 0.316 µM (active).
Consider `CCOc1cc(/C=N/n2cnnc2)c(Br)cc1O`, for which the AC50 was 10 µM (active).
For `COc1ccccc1C(=O)NN1C(=O)C2C3C=CC(O3)C2C1=O` (stereo not given), the “activity, negative = inhibition” value was 9.47%.
Turning to `O[C@@H](c1cc(C(F)(F)F)nc2c(Cl)cc(Cl)cc12)[C@@H]1CCCCN1`, the activity, negative = inhibition is -14.3% [at 11.4 µM].
With `CO[C@@H]1COC(=O)C/C=C\[C@H](C)COC(=O)[C@H](Cc2ccccc2)NC(=O)C/C=C\[C@H]1C`, the AC50 was 2.51 µM (active).
On the same count and under the same terms, in the case of `COC(=O)c1[nH]c2ccc(Br)cc2c1NC(=O)CN1CCN(C2CCCCC2)CC1` it was 15.8 µM (active).
Turning to `NC(=O)C1=CN([C@@H]2O[C@@H](COP(=O)(O)OP(=O)(O)OC[C@@H]3O[C@H](n4cnc5c(N)ncnc54)[C@@H](OP(=O)(O)O)[C@@H]3O)[C@H](O)[C@@H]2O)C=CC1`, the “activity, negative = inhibition” value was 3.48%.
Consider `N#Cc1cccc(-c2nccc(NCc3ccccc3)n2)c1`, for which the AC50 is 10 µM (active).
For the molecule `O=c1cnc2cnc(Nc3ccccc3)nc2n1C[C@H]1CCCO1`, the “activity, negative = inhibition” value is -34.8%.
Turning to `O=C(c1csnn1)N1CCC2(CCCN(Cc3ccccc3)C2)CC1`, the “activity, negative = inhibition” value is 2.09%.
Turning to `Cn1c(=O)c(-c2cccc(Cl)c2)nc2cncnc21`, the “activity, negative = inhibition” value is -41.4%.

For orientation: AC50 means the concentration at which the activity in the assay is half-maximal.
